Assay outcomes deposited in PubChem BioAssay by National Center for Advancing Translational Sciences (NCATS).
The list is not random: actives were taken first. Their share in the collection is about 12%.
Cycloheximide cs: counter-screen for Shiga toxin inhibitors: cycloheximide protein synthesis inhibition; actives 12% (n = 300,000); max response, %; cell reporter, cycloheximide protein synthesis inhibition counterscreen; in the data active means max response mostly above about 13%, no sharp cut-off; inactive means mostly below about 14%; further: read at 38.3 µM for the half of the compounds with a filed dose; 0% is about no effect
Shiga toxin inh: inhibitors of Shiga toxin in Vero cells. Vero cells, Shiga toxin protein synthesis inhibition reporter. inhibition, % at 38.7 µM. actives 9.2% (n = 290,000); in the data active means inhibition mostly above about 28%, no sharp cut-off; inactive means mostly below about 43%; further: 0% is about no effect
Sm TGR inh: blocks Schistosoma mansoni thioredoxin glutathione reductase; Q962Y6; purified TGR, DTNB reduction, TNB absorbance 405 nm; Potency, µM (highest dose often 114 µM), without a hit: at the top dose activity change, negative = inhibition, actives largely listed as inhibitors; actives 3% (n = 360,000); AID 485364; active means well fitted inhibition curve with a large enough effect; inconclusive means small, poorly fitted or top-dose-only effect; inactive means no such curve, though single readings can be large or run the other way; further: potency means the concentration at half of the fitted maximal effect; on the % scale 0 is the no-effect control and ±100 the full control effect; nearly all actives have a fitted effect of over 60% in size
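Kinetic colorimetric format: TGR-catalysed, NADPH-driven DTNB reduction monitored via TNB absorbance. Enzyme dispensed at 20 nM; compound exposure 15 min at room temperature before reaction start.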
FMDV inh: foot and mouth disease virus antiviral activity; AID 1159524; Potency, µM (series often up to 57.9 µM), without a hit: top-dose activity change, negative = inhibition, actives largely listed as inhibitors; FMDV antiviral cell-based qHTS; actives 1.2% (n = 410,000); calls by dose curve; tested in HEK293T cells; further: read-out not given here; potency means the concentration at half of the fitted maximal effect; on the % scale 0 is the no-effect control and ±100 the full control effect; nearly all actives have a fitted effect of over 45% in size
* = called active by the depositor; ? = inconclusive; / = not tested or not shown; + = active, no number.

SMILES	Cycloheximide cs	Shiga toxin inh	Sm TGR inh	FMDV inh
CCOC(=O)N1CCN(S(=O)(=O)c2ccc(C(=O)N(CCN(C)C)c3nc4ccc(CC)cc4s3)cc2)CC1	23.5*	24.4	-12.5%	5.8%
CCOC(=O)C1=C(O)/C(=C/c2cccc(OC)c2O)N=C1C	6.1	14.0	/	12.7%
CC(C)[C@H](NC(=O)c1ccccc1Cl)C(=O)OCc1cc(=O)n2cc(Br)ccc2n1	18.6	-2.8	5.1%	-14.1%
Cc1csc(NC(=O)Cc2ccccc2[N+](=O)[O-])n1	16.1	8.6	11.1%	2.3%
COCCN1C(=O)c2cc(C(=O)Nc3ccc(C)c(F)c3)ccc2C1Nc1ccc(C)c(F)c1 (centres undefined)	32.2*	94.1*	-11.6%	-16.2%
Cc1ccc[n+](CC(=O)Nc2cccc([N+](=O)[O-])c2)c1	-2.3	-15.0	/	-8.5%
CNC(=S)NNC(=O)c1sccc1C	17.5*	33.7	12.0%	5.4%
O=C(N/N=C/c1cn(CCOc2ccccc2)c2ccccc12)c1ccncc1	0.9	24.9	2.8%	6.9%
COc1ccc(C(=O)COC(=O)CCC(=O)Nc2ccc(C(C)=O)cc2)cc1	40.1*	46.9*	2.5%	40.4%
COc1cc(C(C#N)N2N=C(c3ccccc3)CC2c2ccccc2)ccc1O (centres undefined)	29.8*	86.9*	-16.6%	73.2%
Cc1ccc(-c2nc3c(C)cccn3c2Nc2ccccc2C)s1	/	/	8.91µM*	-13.2%
Cc1ccc2oc3c(c(=O)c2c1)C(c1ccc(F)cc1)N(CCCN1CCOCC1)C3=O (centres undefined)	9.3	-11.2	31.6µM*	/
Cc1ccc(Cl)cc1NC(=O)CN(C)S(=O)(=O)c1ccc2c(c1)n(C)c(=O)c(=O)n2C	/	/	1.2%	-6.2%
O=C(Nc1nc2ccccc2n1CCN1CCCCC1)C1CCCCC1	-4.2	-10.3	-23.8%	0.0%
CCc1cccc(NC(=O)Cn2nc(C)c3sc4ccccc4c3c2=O)c1	/	/	-0.1%	-12.4%
CCOC(=O)Cc1csc(NC(=O)Cc2ccccc2[N+](=O)[O-])n1	17.7*	84.9	2.4%	5.7%
O=C(CSc1ncnc2c1nnn2-c1ccc(F)cc1)NCC1CCCO1 (centres undefined)	-4.3	-6.2	7.0%	15.8µM*
O=[N+]([O-])c1cnc2ccccc2c1	-4.0	-4.9	-35.5%	14.6%
CCOc1ccc(OCC(=O)Nc2nnc3n2CCS3)cc1	/	/	7.1%	-15.0%
C=C(Cl)COc1ccc2c(C)cc(=O)oc2c1	23.1*	+	2.1%	/
Cc1nc(-c2ccc(F)cc2)sc1CCNC(=O)c1ccco1	/	/	5.3%	28.7%
CCCCc1cc(=O)oc2cc(OS(C)(=O)=O)ccc12	20.4*	-33.4	7.4%	27.0%
CCOc1ccc(OCC)c(NS(=O)(=O)c2ccc3c(c2)CCCN3C(C)=O)c1	/	/	1.2%	46.0%
Cc1ccc(/C=N/NC(=O)C(=O)N/N=C/c2ccc(C)o2)o1	0.1	-5.0	-17.8%	-14.3%
N/C(=N\OC(=O)/C=C/c1ccccc1)c1ccccc1	34.9*	91.7*	-1.8%	/
SMILES	Cycloheximide cs	Shiga toxin inh	Sm TGR inh	FMDV inh
Cc1ccc2nc(C3CCCCC3)[nH]c2c1	38.2*	42.2*	7.4%	41.2%
CC1Cc2cc(/C(O)=C3/C(=O)C(=O)N(CCN4CCOCC4)C3c3cccc(O)c3)ccc2O1 (centres undefined)	62.3*	91.3*	?	14.6%
CCN(CC)C(=O)c1ccc(-c2ccccc2)cc1	16.2*	+	-5.5%	24.4%
S=c1sc2c(Cl)ncnc2n1-c1ccccc1	-0.9	-26.5	3.16µM*	?
CC(=O)Nc1cccc(NC(=O)c2cccc(Cl)c2)c1	/	/	/	8.0%
O=C(O)CC(NNC(=O)c1ccccc1)C(=O)Nc1ccc([N+](=O)[O-])cc1 (centres undefined)	36.5*	67.5*	-5.4%	8.4%
COC(=O)c1[nH]c2ccc(Br)cc2c1NC(=O)CN1CCN(C2CCCCC2)CC1	-8.9	-27.8	-18.6%	31.6µM*
CCn1c(-c2ccc(F)cc2)cnc1SCC(=O)N1CCCCC1C (centres undefined)	41.1*	92.8*	4.6%	/
N#C/C(=C\c1cn(CCOc2ccccc2)c2ccccc12)C(=O)NCc1ccco1	16.0*	12.9	28.9%	?
COCCNC(=O)c1ccc2c3n(nc2c1)-c1ccccc1CO3	30.2*	41.4*	-14.1%	24.4%
CC(=O)Nc1ccc(NC(=O)CSc2ccc(-c3cccs3)nn2)cc1	2.8	3.7	-7.1%	-11.6%
COc1ccc(C2CC(c3ccc(Br)cc3)=NN2C(=S)Nc2ccccc2)cc1 (centres undefined)	21.4*	43.3*	17.2%	49.5%
COc1ccc(S(=O)(=O)n2nc(C)c(S(=O)(=O)N3CCC(C)CC3)c2C)cc1C	/	/	0.7%	22.4%
Cc1noc(NC(=O)c2ccc(Cl)cc2)c1Cl	44.5*	66.1*	-10.4%	31.0%
CN(Cc1ccccc1)C(=O)CCC1CCN(C(=O)CC2=CCCCC2)CC1	26.1	21.4	6.3%	-3.0%
